From PubChem BioAssay (NCI)
About 83,000 compounds went through this panel and 20% of them were active in at least one assay; those are over-represented in the sample as a whole.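 The test compound was applied at a single concentration to cells in 96-well plates for 48 hours, and percent growth was recorded.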 Activity calls are given as the source filed them. How the source made its calls: active means growth percent below 10; inactive means the rest.

Legend:
Test in all cases: NCI-60 one-dose screen, 48 h (100 = growth as untreated, 0 = no growth, -100 = all killed)
Conditions in all cases: 10 µM unless noted
DU-145 prostate = system: DU-145 prostate
K-562 leukemia = system: K-562 leukemia
MALME-3M melanoma = system: MALME-3M melanoma
MDA-MB-231 breast = system: MDA-MB-231 breast
RXF 393 renal = system: RXF 393 renal
SF-268 CNS = system: SF-268 CNS
SF-295 CNS = system: SF-295 CNS
SF-539 CNS = system: SF-539 CNS
UACC-257 melanoma = system: UACC-257 melanoma
M14 melanoma = system: M14 melanoma
HCT-15 colon = system: HCT-15 colon
HT29 colon = system: HT29 colon
SNB-75 CNS = system: SNB-75 CNS
SNB-19 CNS = system: SNB-19 CNS
U251 CNS = system: U251 CNS
PC-3 prostate = system: PC-3 prostate
SK-MEL-5 melanoma = system: SK-MEL-5 melanoma
UACC-62 melanoma = system: UACC-62 melanoma
LOX IMVI melanoma = system: LOX IMVI melanoma
SK-MEL-28 melanoma = system: SK-MEL-28 melanoma

Measured: growth

N#CC1=C(c2ccccc2)Nc2c(c(-c3ccc(Cl)cc3)nn2-c2ccccc2)C12C(=O)Nc1ccc(Cl)cc12 (stereo not given)
active: SNB-75 CNS 6.22%
inactive: DU-145 prostate 86.1% | K-562 leukemia 65.9% | MALME-3M melanoma 86.4% | MDA-MB-231 breast 58.8% | RXF 393 renal 49.8% | SF-268 CNS 55.3% | SF-295 CNS 56.5% | SF-539 CNS 85.2% | UACC-257 melanoma 73% | M14 melanoma 72.7% | HCT-15 colon 61.8% | HT29 colon 47.8% | SNB-19 CNS 70.5% | U251 CNS 64% | PC-3 prostate 51% | SK-MEL-5 melanoma 87.5% | UACC-62 melanoma 66% | LOX IMVI melanoma 77.5% | SK-MEL-28 melanoma 90.8%

O=C(CN1C(=O)S/C(=C\c2ccccc2)C1=O)Nc1ncc(Cc2ccccc2Cl)s1
inactive: DU-145 prostate 87% | K-562 leukemia 97.3% | MALME-3M melanoma 104% | MDA-MB-231 breast 101% | RXF 393 renal 125% | SF-268 CNS 87.9% | SF-295 CNS 100% | SF-539 CNS 94.8% | UACC-257 melanoma 96.9% | M14 melanoma 102% | HCT-15 colon 92.3% | HT29 colon 109% | SNB-75 CNS 81.9% | SNB-19 CNS 101% | U251 CNS 95% | PC-3 prostate 79% | SK-MEL-5 melanoma 98.2% | UACC-62 melanoma 85.6% | LOX IMVI melanoma 87.9% | SK-MEL-28 melanoma 119%

CCCCNC(=O)Oc1ccc(/C(=C(/C)Cc2ccc(OC)cc2)c2ccc(OCCN(CC)CC)cc2)cc1
active: K-562 leukemia 3.84% | HT29 colon 6.03%
inactive: DU-145 prostate 91.7% | MALME-3M melanoma 88.1% | MDA-MB-231 breast 88.8% | RXF 393 renal 81.7% | SF-268 CNS 86.2% | SF-295 CNS 86.6% | SF-539 CNS 77.8% | UACC-257 melanoma 90.7% | M14 melanoma 52.1% | HCT-15 colon 41% | SNB-75 CNS 69.1% | SNB-19 CNS 87.7% | U251 CNS 59% | PC-3 prostate 62.1% | SK-MEL-5 melanoma 79.1% | UACC-62 melanoma 84.7% | LOX IMVI melanoma 74.9% | SK-MEL-28 melanoma 82.8%

CC/C(=C(/c1ccc(Cl)cc1)c1ccc(OCCN(C)C)cc1)c1ccc(Cl)cc1
inactive: DU-145 prostate 77.7% | K-562 leukemia 16% | MALME-3M melanoma 73.9% | MDA-MB-231 breast 83.3% | RXF 393 renal 68.5% | SF-268 CNS 77.4% | SF-295 CNS 69.7% | SF-539 CNS 86.2% | UACC-257 melanoma 72.2% | M14 melanoma 88.1% | HCT-15 colon 32.2% | HT29 colon 22.4% | SNB-75 CNS 61.9% | SNB-19 CNS 78.4% | U251 CNS 37.8% | PC-3 prostate 71.4% | SK-MEL-5 melanoma 86.4% | UACC-62 melanoma 96.3% | LOX IMVI melanoma 65.3% | SK-MEL-28 melanoma 90.3%

O=C(Nn1c2c(sc1=NC1CC1)C(=O)c1ccccc1C2=O)c1cc2ccc1CCc1ccc(cc1)CC2
inactive: DU-145 prostate 33.2% | K-562 leukemia 25.9% | MDA-MB-231 breast 15.4% | RXF 393 renal 53.7% | SF-268 CNS 45.2% | SF-295 CNS 79.6% | HT29 colon 108% | SNB-19 CNS 33.7% | U251 CNS 32.6% | PC-3 prostate 30.7% | SK-MEL-28 melanoma 40.2%
active: MALME-3M melanoma -64.3% | SF-539 CNS 5.17% | UACC-257 melanoma -28.6% | M14 melanoma -21.8% | HCT-15 colon 2.79% | SNB-75 CNS -10.4% | SK-MEL-5 melanoma -77.6% | UACC-62 melanoma -12.4% | LOX IMVI melanoma 0.512%

COc1cc2c(c(OC)c1OC)CCC(c1cccc(C(=O)Nc3ccc(C#N)cc3)c1)O2 (stereo not given)
active: SK-MEL-5 melanoma -12.7%
inactive: DU-145 prostate 66.5% | K-562 leukemia 20.4% | MALME-3M melanoma 58.2% | MDA-MB-231 breast 49.4% | RXF 393 renal 78.8% | SF-268 CNS 80.1% | SF-295 CNS 42.5% | SF-539 CNS 68.8% | UACC-257 melanoma 44.5% | M14 melanoma 37.7% | HCT-15 colon 59.7% | HT29 colon 69.3% | SNB-75 CNS 57.3% | SNB-19 CNS 58.7% | U251 CNS 64.2% | PC-3 prostate 14% | UACC-62 melanoma 24.6% | LOX IMVI melanoma 39.5% | SK-MEL-28 melanoma 58.8%

COc1cc(-c2nccc3[nH]c(-c4ccc5cc[nH]c5c4)nc23)cc(OC)c1OC
active: K-562 leukemia -14.4% | MDA-MB-231 breast -20.3% | SF-295 CNS -59.4% | SF-539 CNS -19.5% | M14 melanoma 4.35% | HCT-15 colon -7.01% | HT29 colon -37.8% | U251 CNS -16.3% | PC-3 prostate -0.946% | SK-MEL-5 melanoma -38.4% | LOX IMVI melanoma -67.5%
inactive: DU-145 prostate 18.2% | MALME-3M melanoma 21.7% | RXF 393 renal 18% | SF-268 CNS 19.3% | UACC-257 melanoma 29.6% | SNB-75 CNS 18.9% | SNB-19 CNS 34.8% | UACC-62 melanoma 27.4% | SK-MEL-28 melanoma 42.1%

Cc1nc2sc(C(=O)Nc3cccc(Br)c3)c(N)c2cc1C(O)c1ccccc1 (stereo not given)
inactive: DU-145 prostate 23.8% | MALME-3M melanoma 55% | MDA-MB-231 breast 24.2% | RXF 393 renal 28.2% | SF-268 CNS 42.4% | SF-295 CNS 40.2% | UACC-257 melanoma 38.8% | M14 melanoma 16.7% | HCT-15 colon 21% | HT29 colon 18.1% | SNB-75 CNS 55.4% | SNB-19 CNS 33.8% | U251 CNS 11.1% | PC-3 prostate 30.2% | SK-MEL-5 melanoma 17.9% | UACC-62 melanoma 26.2% | LOX IMVI melanoma 48% | SK-MEL-28 melanoma 61.9%
active: K-562 leukemia 7.97% | SF-539 CNS 6.22%

Cn1c(I)c(C#CCO[Si](C)(C)C(C)(C)C)c(=O)[nH]c1=O
active: K-562 leukemia 2.55% | MALME-3M melanoma -51.2% | RXF 393 renal -15.3%
inactive: DU-145 prostate 99.9% | MDA-MB-231 breast 91.5% | SF-268 CNS 105% | SF-295 CNS 101% | SF-539 CNS 104% | UACC-257 melanoma 96.6% | M14 melanoma 83.1% | HCT-15 colon 91% | HT29 colon 113% | SNB-75 CNS 99.9% | SNB-19 CNS 104% | U251 CNS 109% | PC-3 prostate 96.5% | SK-MEL-5 melanoma 103% | UACC-62 melanoma 101% | LOX IMVI melanoma 99.9% | SK-MEL-28 melanoma 30.7%

COc1cc2cc(NCc3cccc(Cl)c3)nc(C)c2cc1OC
inactive: DU-145 prostate 62.8% | MALME-3M melanoma 80.6% | MDA-MB-231 breast 41.6% | RXF 393 renal 40.3% | SF-268 CNS 41.3% | SF-295 CNS 26.1% | UACC-257 melanoma 69.8% | M14 melanoma 29.4% | HCT-15 colon 48.2% | SNB-75 CNS 65.9% | SNB-19 CNS 48.8% | U251 CNS 31.1% | PC-3 prostate 50.1% | SK-MEL-5 melanoma 43.4% | UACC-62 melanoma 14.4% | SK-MEL-28 melanoma 33.3%
active: K-562 leukemia 8.28% | SF-539 CNS 5.02% | HT29 colon 3.17% | LOX IMVI melanoma 0.852%

COC1=CC(c2ccc[nH]2)=N/C1=C\c1[nH]c(C)c(CC(=O)OCc2ccccc2)c1CCC(=O)OCc1ccccc1
active: K-562 leukemia -11.3% | MALME-3M melanoma -62.1% | MDA-MB-231 breast -44.5% | RXF 393 renal -42.6% | SF-268 CNS -2.4% | SF-295 CNS -62.3% | SF-539 CNS -78.1% | UACC-257 melanoma -46% | M14 melanoma -78.2% | HCT-15 colon -56.7% | HT29 colon 0.828% | SNB-75 CNS -6.6% | U251 CNS -71.4% | PC-3 prostate -40.3% | SK-MEL-5 melanoma -93.8% | UACC-62 melanoma -69.7% | LOX IMVI melanoma -80.7% | SK-MEL-28 melanoma -52.4%
inactive: DU-145 prostate 11.8% | SNB-19 CNS 25.5%

Nc1n[nH]c2cccc(C#Cc3cccc(C(=O)Nc4cc(C(F)(F)F)cc(C(F)(F)F)c4)c3)c12
inactive: DU-145 prostate 91.5% | MALME-3M melanoma 53.4% | MDA-MB-231 breast 51.9% | RXF 393 renal 50.5% | SF-268 CNS 68.8% | SF-295 CNS 77.9% | SF-539 CNS 53.3% | UACC-257 melanoma 71.6% | M14 melanoma 34.1% | HCT-15 colon 70.4% | HT29 colon 46.4% | SNB-75 CNS 91.5% | SNB-19 CNS 105% | U251 CNS 84% | PC-3 prostate 33% | SK-MEL-5 melanoma 73% | UACC-62 melanoma 50% | LOX IMVI melanoma 41.2% | SK-MEL-28 melanoma 62.1%
active: K-562 leukemia 4.87%

Nc1c(C(=O)Nc2ccccc2F)sc2nc3c(cc12)CCCC3
inactive: DU-145 prostate 26.8% | K-562 leukemia 14.1% | MALME-3M melanoma 62.9% | MDA-MB-231 breast 45.1% | RXF 393 renal 39.2% | SF-268 CNS 50.4% | SF-295 CNS 21.9% | UACC-257 melanoma 61.6% | M14 melanoma 33.5% | HCT-15 colon 28.7% | HT29 colon 11.3% | SNB-75 CNS 37.5% | SNB-19 CNS 33.7% | U251 CNS 26.7% | PC-3 prostate 27.7% | SK-MEL-5 melanoma 15.5% | UACC-62 melanoma 26.7% | LOX IMVI melanoma 40.5% | SK-MEL-28 melanoma 73.7%
active: SF-539 CNS 6.85%

COc1ccc(C2CC(c3ccc(Nc4nc(Nc5ccccc5)nc(Nc5ccccc5)n4)cc3)=NN2C(C)=O)cc1 (stereo not given)
inactive: DU-145 prostate 144% | K-562 leukemia 75.2% | MALME-3M melanoma 110% | MDA-MB-231 breast 95.5% | SF-268 CNS 139% | SF-295 CNS 99.5% | SF-539 CNS 121% | UACC-257 melanoma 88.4% | M14 melanoma 107% | HCT-15 colon 96.9% | HT29 colon 101% | SNB-75 CNS 89.8% | SNB-19 CNS 88.7% | U251 CNS 88.1% | PC-3 prostate 86.4% | SK-MEL-5 melanoma 83.5% | UACC-62 melanoma 94.3% | LOX IMVI melanoma 103% | SK-MEL-28 melanoma 109%
active: RXF 393 renal -10.9%

COC(CC(F)F)c1cn(S(=O)(=O)c2ccc(C)cc2)c2ccccc12 (stereo not given)
active: M14 melanoma 7.65% | HT29 colon 4.89%
inactive: DU-145 prostate 21.3% | K-562 leukemia 14.5% | MALME-3M melanoma 50.9% | MDA-MB-231 breast 38.2% | RXF 393 renal 39.4% | SF-268 CNS 42% | SF-295 CNS 15% | SF-539 CNS 15.7% | UACC-257 melanoma 37.1% | HCT-15 colon 20% | SNB-75 CNS 18.6% | SNB-19 CNS 29.2% | U251 CNS 19.6% | PC-3 prostate 21.3% | SK-MEL-5 melanoma 34.1% | UACC-62 melanoma 32.1% | LOX IMVI melanoma 40.7% | SK-MEL-28 melanoma 44.7%
